From PubChem BioAssay AID540321 (Johns Hopkins Ion Channel Center, 2011)
Calls of active or inactive are those of the source.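 How the source made its calls: active means Inhibition of the Kir2.1 potassium channel over 30% at some tested dose, plus a fitted dose response curve; inactive means no Kir2.1 inhibition at any dose, or no curve fitted.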

Target: Inward rectifier potassium channel 2 (Mus musculus) (UniProt P35561)
Assay: off-target blockade of inward rectifier Kir2.1 – cell-based, FluxOR thallium flux, CRC round 2, selectivity assay for KCNK9 inhibitor project, SAR follow-up (AID 540321)

Chain of Inward rectifier potassium channel 2 (Mus musculus) (P35561 whole entry, looked up): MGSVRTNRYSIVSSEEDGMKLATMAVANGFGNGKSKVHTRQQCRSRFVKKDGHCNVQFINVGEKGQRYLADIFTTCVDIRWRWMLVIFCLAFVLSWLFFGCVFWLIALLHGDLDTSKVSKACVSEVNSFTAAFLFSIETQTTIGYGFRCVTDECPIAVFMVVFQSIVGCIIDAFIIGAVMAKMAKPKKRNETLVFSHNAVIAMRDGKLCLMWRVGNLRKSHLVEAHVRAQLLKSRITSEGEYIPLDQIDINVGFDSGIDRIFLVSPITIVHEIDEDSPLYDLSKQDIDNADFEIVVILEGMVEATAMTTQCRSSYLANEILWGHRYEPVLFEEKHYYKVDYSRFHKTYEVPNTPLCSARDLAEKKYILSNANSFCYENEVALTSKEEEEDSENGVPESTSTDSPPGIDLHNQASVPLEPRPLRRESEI

Compound | outcome
Cc1cccc(C(=O)Nc2ccccc2NC(=O)c2ccccc2)c1 | inactive
CN(C)c1ccc(C(=O)Nc2cccc(NC(=O)c3ccccc3)c2)cc1 | inactive
Cc1cccc(C(=O)Nc2cccc(NC(=O)c3ccccc3OCC(C)C)c2)c1 | inactive
O=C(Nc1cccc(NC(=O)c2ccoc2)c1)c1ccccc1 | inactive
CCOc1ccccc1C(=O)Nc1cccc(NC(=O)c2cccc(C)c2)c1 | inactive
CCOc1ccccc1NC(=O)c1cccc(NC(=O)c2ccccc2OC)c1 | inactive
CCOc1ccccc1NC(=O)c1cccc(NC(=O)c2ccccc2)c1 | inactive
CCOc1ccccc1NC(=O)c1cccc(NC(=O)c2cccc(C(F)(F)F)c2)c1 | inactive
CCOc1ccccc1NC(=O)c1cccc(NC(=O)c2cccc(OC)c2)c1 | inactive
CC(C)n1c(-c2ccco2)n[nH]c1=S | inactive
CCOc1ccccc1NC(=O)c1cccc(C(=O)NC2CCCC2)c1 | inactive
CCOc1ccccc1NC(=O)c1cccc(NC(=O)C2CC2)c1 | inactive
COc1ccccc1C(=O)Nc1cccc(NC(=O)c2ccccc2)c1 | inactive
CC(C1CC2CCC1C2)n1c(-c2ccsc2)n[nH]c1=S (centres undefined) | inactive
COc1ccccc1C(=O)Nc1cccc(NC(=O)c2ccccc2C(C)C)c1 | inactive
Cc1cccc(C(=O)Nc2cccc(NC(=O)c3cccc(C(F)(F)F)c3)c2)c1 | inactive
CC(c1ccco1)n1c(-c2ccoc2)n[nH]c1=S (centres undefined) | inactive
Cc1cccc(C(=O)Nc2cccc(NC(=O)c3ccc(N(C)C)cc3)c2)c1 | inactive
CC(C1CC2CCC1C2)n1c(C2CCOC2)n[nH]c1=S (centres undefined) | inactive
